The source of these data is PubChem BioAssay.

Inconclusive results are not listed. The source made the active and inactive calls. Unless noted, cut-off not given; nearly all actives show AC50 up to about 26 µM.

Assay [1] in a line: growth inhibition of DIPG glioma cells, dose response, cell-based, SU-DIPG-XVII, MIPE5.0, CellTiter-Glo, qHTS (AID 1347060). The conditions noted are these: SU-DIPG-XVII viability, CellTiter-Glo ATP luminescence.
A short description of assay [2]: growth inhibition of DIPG glioma cells, dose response, cell-based, SU-DIPG-XIII, MIPE4.0, CellTiter-Glo, qHTS (AID 1347061; cut-off not given, nearly all actives have AC50 up to about 37 µM;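 further: cells exposed to compound for 48 hours before readout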). The conditions noted are these: SU-DIPG-XIII viability, CellTiter-Glo ATP luminescence.
Assay [3] is described as follows: growth inhibition of DIPG glioma cells, dose response, cell-based, JHH-DIPG-1, MIPE4.0, CellTiter-Glo, qHTS (AID 1347062; cut-off not given, nearly all actives have AC50 up to about 27 µM). Conditions: JHH-DIPG-1 viability, CellTiter-Glo ATP luminescence. Background: ATP-based viability assays read luminescence as a measure of living cells.
Assay [4] is described as follows: growth inhibition of DIPG glioma cells, dose response, cell-based, SU-DIPG-IV, MIPE4.0, CellTiter-Glo, qHTS (AID 1347063; cut-off not given, nearly all actives have AC50 up to about 30 µM;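 further: compound exposure lasted 48 hours before the viability readout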). The conditions noted are these: SU-DIPG-IV viability, CellTiter-Glo ATP luminescence.
Assay [5] can be described thus: viability loss in pontine glioma line – cell-based, SU-DIPG-XXV, MIPE5.0, CellTiter-Glo, qHTS, dose response (AID 1347065).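 Further: cells exposed to compound for 48 hours before ATP readout.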 The conditions noted are these: CellTiter-Glo ATP luminescence.
Assay [6] in a line: SU-DIPG-VI glioma cell viability, MIPE4.0 library, CellTiter-Glo luminescence, qHTS (AID 1347066; cut-off not given, nearly all actives have AC50 up to about 30 µM;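 further: cells exposed to compound for 48 hours before readout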). Conditions: CellTiter-Glo ATP luminescence.
Assay [7] in a line: JHH-DIPG-1 glioma cell viability, MIPE5.0 library, CellTiter-Glo luminescence, qHTS (AID 1347067).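 Further: cells exposed to compound for 48 hours before readout.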 Conditions: JHH-DIPG-1 glioma viability, CellTiter-Glo ATP luminescence.
Assay [8] is described as follows: SU-DIPG-XXV glioma cell viability, MIPE5.0 library, qHTS (AID 1347068; cut-off not given, nearly all actives have IC50 up to about 30 µM). A general note: In qHTS, concentration-response curves come from the screen itself.
Assay [9] is described as follows: modifiers of HSF1 nuclear foci, imaging, Selleck Cancer Library (AID 1347162; in the data active means plate-normalised HSF1 focus index below about 0.46). Conditions: human cells, at 10 µM; SSMD: measured here: HSF1 foci SSMD mean; cell count: measured here: cell number; plate-normalised HSF1 focus index: stronger effect = lower value.
Assay [10] in a line: survival rescue of mitochondrial mutant cells in low glucose, primary screen, MELAS cybrids, Rieske KO mouse fibroblasts, CellTiter-Glo (AID 1508586;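 active means mean z-score across replicates of 1.96 or higher in either the MELAS or the Rieske mutant cell line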;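 further: z relative to plate mean and SD of compound and empty wells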).

For `C=C1C(=O)OC(CCCCCCCC)C1C(=O)O` (centres undefined), the outcome in assay [1], in assay [2], in assay [3], in assay [4], in [5] and in assay [6] was inactive. Besides, the call in [7] and in assay [8] was inactive.

`O=C(CN1C(=O)C2(CCCC2)NC[C@H]1c1cc(F)cc(F)c1)Nc1ccc2c(c1)C[C@@]1(C2)C(=O)Nc2ncccc21`: the result in [1], in assay [2], in [3], in assay [4], in assay [5] and in assay [6] was inactive. The compound was classed as inactive in assay [7] and in assay [8].

In the case of `C1Cc2[nH]nc(-c3nn[nH]n3)c2C1`, the call in assay [1], in assay [2], in assay [3], in [4], in [5] and in assay [6] was inactive. Further, the outcome in [7] and in assay [8] was inactive.

Regarding `COc1nc(-c2ccc3c(c2)OCO3)n(-c2ccc(NC(=O)CSc3ccccc3)cc2)n1`, the compound was called inactive in assay [1], in [2], in [3], in assay [4], in assay [5] and in [6]. The outcome in assay [8] was inactive. This compound returned an SSMD in [9] of 0.993. In assay [9], this compound yielded a cell count of 6960. Besides, the plate-normalised HSF1 focus index in assay [9] was 1.06 (inactive).

`CC(C)(F)C[C@H](N[C@@H](c1ccc(-c2ccc(S(C)(=O)=O)cc2)cc1)C(F)(F)F)C(=O)NC1(C#N)CC1`: the outcome in assay [1], in [2], in [3], in assay [4], in assay [5] and in assay [6] was inactive. The call in [7] and in assay [8] was inactive.

Regarding `CN[C@@H](C)[C@H]1[C@H](O)C[C@@]2(C)[C@@H]3CC[C@H]4C(C)(C)[C@@H](NC)CC[C@@]45C[C@@]35CC[C@]12C`, the outcome in assay [1], in assay [2], in assay [3], in assay [4], in assay [5] and in assay [6] was inactive. Also, the outcome in [7] and in assay [8] was inactive.

For `CC1(C)O[C@@H]2C[C@H]3[C@@H]4CCC5=CC(=O)C=C[C@]5(C)[C@H]4[C@@H](O)C[C@]3(C)[C@]2(C(=O)CO)O1`, the call in [1], in [2], in [3], in assay [4], in assay [5] and in assay [6] was inactive. Moreover, in assay [8], the call was inactive. Besides, the z-score in [10] (MELAS cybrid survival, CellTiter-Glo 48 h, stronger effect = higher value) was -0.574 (inactive); in assay [10] (Rieske KO mouse fibroblast survival, CellTiter-Glo 72 h), 0.349.
